From PubChem BioAssay AID1159580 (chemical genetic matrix, 2015)
Values joined by “and” are separate entries in the source; they are usually repeats but may differ in a detail not shown here. Equal entries are not always repeated. The whole screen tested about 5,500 compounds, of which about 2,000 (36%) were called active. Not shown: some 18% with an inconclusive outcome. Rule as the data show it: active = normalized growth mostly below about 0.91 (no sharp cut-off); inconclusive = no clear call, values can overlap the other calls; inactive = mostly above about 0.92. Some of the results follow.

Experiment: chemical genetic growth profiling, strain panel (AID 1159580);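 also: tested at 20 µM; growth read once vehicle control cultures reached saturation at 30 °C; 1 = growth at the plate median or of vehicle wells; lower values mean less growth of the strain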
Details: growth OD
[1] = S. cerevisiae deletion strains, locus YAL013W, strain DEP1, stronger effect = lower value
[2] = S. cerevisiae deletion strains, locus YBR229C, strain ROT2, stronger effect = lower value
[3] = S. cerevisiae deletion strains, locus YDL101C, strain DUN1, stronger effect = lower value
[4] = S. cerevisiae deletion strains, locus YDL134C, strain PPH21, stronger effect = lower value
[5] = S. cerevisiae deletion strains, locus YDR150W, strain NUM1, stronger effect = lower value
[6] = S. cerevisiae deletion strains, locus YGR078C, strain PAC10, stronger effect = lower value
[7] = S. cerevisiae deletion strains, locus YGR229C, strain SMI1, stronger effect = lower value
[8] = S. cerevisiae deletion strains, locus YHR030C, strain SLT2, stronger effect = lower value
[9] = S. cerevisiae deletion strains, locus YJR043C, strain POL32, stronger effect = lower value
[10] = S. cerevisiae deletion strains, locus YJR075W, strain HOC1, stronger effect = lower value
[11] = S. cerevisiae deletion strains, locus YKL190W, strain CNB1, stronger effect = lower value
[12] = S. cerevisiae deletion strains, locus YLR039C, strain RIC1, stronger effect = lower value
[13] = S. cerevisiae deletion strains, locus YLR262C, strain YPT6, stronger effect = lower value
[14] = S. cerevisiae deletion strains, locus YMR263W, strain SAP30, stronger effect = lower value
[15] = S. cerevisiae deletion strains, locus YNL153C, strain GIM3, stronger effect = lower value
[16] = S. cerevisiae deletion strains, locus YNL322C, strain KRE1, stronger effect = lower value
[17] = S. cerevisiae deletion strains, locus YOL006C, strain TOP1, stronger effect = lower value
[18] = S. cerevisiae deletion strains, locus YPL055C, strain LGE1, stronger effect = lower value
[19] = S. cerevisiae deletion strains, locus YPL241C, strain CIN2, stronger effect = lower value
[20] = S. cerevisiae strains, strain wild type, stronger effect = lower value

Measured: normalized growth

O=C(O)c1cc(C(F)(F)F)ccc1F
inactive: [1] 0.999 | [2] 0.982 | [3] 0.961 | [4] 0.989 | [5] 1 | S. cerevisiae deletion strains, locus YEL061C, strain CIN8, stronger effect = lower value 0.997 | [6] 0.975 | [7] 1 | [8] 0.964 | S. cerevisiae deletion strains, locus YHR087W, strain rtc3, stronger effect = lower value 0.973 | S. cerevisiae deletion strains, locus YJL187C, strain SWE1, stronger effect = lower value 0.998 | [9] 0.995 | [10] 1 | [11] 1 | [12] 0.991 | S. cerevisiae deletion strains, locus YLR058C, strain SHM2 (second series), stronger effect = lower value 0.983 | S. cerevisiae deletion strains, locus YLR085C, strain ARP6, stronger effect = lower value 1.02 | [13] 0.979 | S. cerevisiae deletion strains, locus YML094W, strain GIM5, stronger effect = lower value 0.916 | S. cerevisiae deletion strains, locus YMR219W, strain ESC1, stronger effect = lower value 0.999 | [14] 1.01 | [15] 1.02 | S. cerevisiae deletion strains, locus YNL298W, strain CLA4 (second series), stronger effect = lower value 0.996 | [16] 0.99 | S. cerevisiae deletion strains, locus YNR030W, strain Alg12, stronger effect = lower value 0.982 | [17] 0.987 | [18] 1.01 | [19] 0.929 | S. cerevisiae deletion strains, locus YPR135W, strain CTF4, stronger effect = lower value 0.905 | [20] 0.979

NCCCC(N)(C(=O)O)C(F)F (stereo not drawn)
inactive: S. cerevisiae deletion strains, locus YAL040C, strain CLN3, stronger effect = lower value 0.996 | S. cerevisiae deletion strains, locus YCL061C, strain MRC1 (second series), stronger effect = lower value 1 | S. cerevisiae deletion strains, locus YDR363W, strain ESC2, stronger effect = lower value 0.981 | S. cerevisiae deletion strains, locus YER002W, strain NOP16, stronger effect = lower value 0.996 | [6] 1.01 | [14] 0.994 | [15] 1.02 | S. cerevisiae deletion strains, locus YNL175C, strain NOP13, stronger effect = lower value 1 | S. cerevisiae deletion strains, locus YNL197C, strain WHI3, stronger effect = lower value 0.983 | S. cerevisiae deletion strains, locus YNL224C, strain SQS1, stronger effect = lower value 1.01 | [16] 0.986 | S. cerevisiae deletion strains, locus YOR083W, strain WHI5 (second series), stronger effect = lower value 1.01 | [19] 1

OCC(S)CS (stereo not drawn)
active: [9] 1.3 [resistant] | S. cerevisiae deletion strains, locus YOR069W, strain VPS5, stronger effect = lower value 1.14 [resistant]
inactive: [1] 0.987 | S. cerevisiae deletion strains, locus YBR021W, strain FUR4, stronger effect = lower value 0.999 | [2] 0.96 | S. cerevisiae deletion strains, locus YCL029C, strain bik1, stronger effect = lower value 0.983 | S. cerevisiae deletion strains, locus YDL035C, strain GPR1, stronger effect = lower value 0.979 | S. cerevisiae deletion strains, locus YDL074C, strain BRE1, stronger effect = lower value 0.963 | [3] 0.985 | [4] 0.976 | S. cerevisiae deletion strains, locus YDL185W, strain tfp1, stronger effect = lower value 0.935 | S. cerevisiae deletion strains, locus YDL192W, strain arf1, stronger effect = lower value 0.964 | S. cerevisiae deletion strains, locus YDR101C, strain arx1, stronger effect = lower value 0.978 | [5] 0.981 | S. cerevisiae deletion strains, locus YDR162C, strain NBP2, stronger effect = lower value 0.966 | S. cerevisiae deletion strains, locus YDR318W, strain mcm21, stronger effect = lower value 1 | S. cerevisiae deletion strains, locus YDR388W, stronger effect = lower value 0.982 | S. cerevisiae deletion strains, locus YDR502C, strain sam2, stronger effect = lower value 0.974 | S. cerevisiae deletion strains, locus YER110C, stronger effect = lower value 0.983 | S. cerevisiae deletion strains, locus YER155C, strain BEM2, stronger effect = lower value 0.999 | S. cerevisiae deletion strains, locus YER167W, strain BCK2, stronger effect = lower value 1.02 | S. cerevisiae deletion strains, locus YGL078C, strain dbp3, stronger effect = lower value 0.992 | S. cerevisiae deletion strains, locus YGL086W, strain mad1, stronger effect = lower value 1.01 | S. cerevisiae deletion strains, locus YGL248W, strain PDE1, stronger effect = lower value 0.972 | [6] 0.972 | S. cerevisiae deletion strains, locus YGR135W, strain pre9, stronger effect = lower value 0.962 | [7] 0.986 | S. cerevisiae deletion strains, locus YGR252W, strain gcn5, stronger effect = lower value 0.949 | [8] 1.01 and 0.959 | S. cerevisiae deletion strains, locus YHR079C, strain IRE1 (second series), stronger effect = lower value 1.01 | S. cerevisiae deletion strains, locus YHR079C, strain IRE1, stronger effect = lower value 0.931 | S. cerevisiae deletion strains, locus YHR094C, strain hxt1, stronger effect = lower value 0.98 | S. cerevisiae deletion strains, locus YHR129C, strain ARP1, stronger effect = lower value 1 | S. cerevisiae deletion strains, locus YHR200W, strain rpn10, stronger effect = lower value 0.974 | S. cerevisiae deletion strains, locus YIL066C, strain RNR3, stronger effect = lower value 0.967 | S. cerevisiae deletion strains, locus YIL073C, strain SPO22, stronger effect = lower value 1.03 | S. cerevisiae deletion strains, locus YIL125W, strain kgd1, stronger effect = lower value 0.966 | S. cerevisiae deletion strains, locus YIR030C, strain dcg1, stronger effect = lower value 0.989 | S. cerevisiae deletion strains, locus YJL095W, strain BCK1, stronger effect = lower value 1.01 and 0.978 | S. cerevisiae deletion strains, locus YJL134W, strain LCB3, stronger effect = lower value 0.994 | S. cerevisiae deletion strains, locus YJL168C, strain set2, stronger effect = lower value 0.984 | S. cerevisiae deletion strains, locus YJL187C, strain SWE1 (second series), stronger effect = lower value 0.973 | S. cerevisiae deletion strains, locus YJR066W, strain TOR1, stronger effect = lower value 0.933 | [10] 0.974 | S. cerevisiae deletion strains, locus YKL009W, strain mrt4, stronger effect = lower value 1 | S. cerevisiae deletion strains, locus YKL068W, stronger effect = lower value 0.984 | S. cerevisiae deletion strains, locus YKL085W, strain MDH1 (second series), stronger effect = lower value 1.04 | S. cerevisiae deletion strains, locus YKL085W, strain MDH1, stronger effect = lower value 1.04 | [11] 0.985 | S. cerevisiae deletion strains, locus YKR001C, strain vps1, stronger effect = lower value 0.978 | [12] 1 | S. cerevisiae deletion strains, locus YLR058C, strain SHM2, stronger effect = lower value 0.984 | S. cerevisiae deletion strains, locus YLR102C, strain apc9, stronger effect = lower value 0.979 | S. cerevisiae deletion strains, locus YLR113W, strain HOG1, stronger effect = lower value 1.02 | [13] 0.996 | S. cerevisiae deletion strains, locus YLR268W, strain sec22, stronger effect = lower value 0.955 | S. cerevisiae deletion strains, locus YLR330W, strain CHS5, stronger effect = lower value 1.01 | S. cerevisiae deletion strains, locus YLR342W, strain FKS1 (second series), stronger effect = lower value 1.01 | S. cerevisiae deletion strains, locus YLR371W, strain rom2, stronger effect = lower value 0.986 | S. cerevisiae deletion strains, locus YLR418C, strain cdc73, stronger effect = lower value 0.941 | S. cerevisiae deletion strains, locus YML016C, strain PPZ1, stronger effect = lower value 1 | S. cerevisiae deletion strains, locus YML032C, strain rad52, stronger effect = lower value 0.973 | S. cerevisiae deletion strains, locus YML124C, strain tub3, stronger effect = lower value 0.989 | S. cerevisiae deletion strains, locus YMR078C, strain ctf18, stronger effect = lower value 0.995 | S. cerevisiae deletion strains, locus YMR223W, strain ubp8, stronger effect = lower value 0.999 | [14] 0.974 | S. cerevisiae deletion strains, locus YMR307W, strain GAS1, stronger effect = lower value 1.08 | S. cerevisiae deletion strains, locus YNL067W, strain RPL9B, stronger effect = lower value 0.964 | S. cerevisiae deletion strains, locus YNL128W, strain TEP1, stronger effect = lower value 0.974 | [15] 0.973 | S. cerevisiae deletion strains, locus YNL183C, strain NPR1, stronger effect = lower value 0.97 | S. cerevisiae deletion strains, locus YNL233W, strain BNI4, stronger effect = lower value 1 | S. cerevisiae deletion strains, locus YNL250W, strain rad50, stronger effect = lower value 0.973 | S. cerevisiae deletion strains, locus YNL271C, strain bni1, stronger effect = lower value 0.988 | S. cerevisiae deletion strains, locus YNL298W, strain CLA4, stronger effect = lower value 0.978 | S. cerevisiae deletion strains, locus YNL307C, strain MCK1, stronger effect = lower value 0.998 | [16] 0.978 | S. cerevisiae deletion strains, locus YNR052C, strain pop2, stronger effect = lower value 0.987 | [17] 0.849 | S. cerevisiae deletion strains, locus YOL012C, strain htz1 0.787 | S. cerevisiae deletion strains, locus YOL147C, strain pex11, stronger effect = lower value 0.987 | S. cerevisiae deletion strains, locus YOR061W, strain CKA2, stronger effect = lower value 0.969 | S. cerevisiae deletion strains, locus YOR136W, strain idh2, stronger effect = lower value 0.992 | S. cerevisiae deletion strains, locus YOR144C, strain elg1, stronger effect = lower value 0.976 | S. cerevisiae deletion strains, locus YOR184W, strain ser1, stronger effect = lower value 0.996 | S. cerevisiae deletion strains, locus YOR231W, strain MKK1, stronger effect = lower value 0.921 | S. cerevisiae deletion strains, locus YOR316C, strain cot1, stronger effect = lower value 0.979 | [18] 0.955 | S. cerevisiae deletion strains, locus YPL256C, strain CLN2, stronger effect = lower value 1.01 | S. cerevisiae deletion strains, locus YPR119W, strain clb2, stronger effect = lower value 0.994 | S. cerevisiae deletion strains, locus YPR141C, strain kar3, stronger effect = lower value 0.967 | S. cerevisiae deletion strains, locus YPR163C, strain tif3, stronger effect = lower value 0.988 | S. cerevisiae deletion strains, locus YPR167C, strain met16, stronger effect = lower value 0.968 | S. cerevisiae deletion strains, strain wtn01, stronger effect = lower value 0.961 | [20] 0.99
